Records with an inconclusive call do not appear. Activity calls are given as the source filed them. Calls come from the whole dose curve; as a rule, active = well fitted curve in the direction sought with a large enough effect; inconclusive = small, poorly fitted or top-dose-only effect, or another doubt; inactive = no such curve, though single readings can be large; an effect the other way counts as inactive or inconclusive.
How the values were obtained:
[1] = test system: CRL-7250; experiment: Cytotoxic Profiling of Annotated Libraries Using Quantitative High-Throughput Screening (AID 1296008); conditions: Five cell lines viability, CellTiter-Glo ATP luminescence, 48-72 h; max response: active compounds read low; note: nearly all actives have a fitted effect of over 60% in size
Summary of the method: (§1)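 Cytotoxicity was measured as CellTiter-Glo ATP luminescence, read after 10 min at room temperature. Compound treatment of the cells lasted 48 or 72 hr at 37 degrees Celsius in a qHTS format.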

[2] = test system: HaCat; experiment: as above; conditions: Five cell lines viability, CellTiter-Glo ATP luminescence, 48-72 h; max response: active compounds read low
Summary of the method: as §1

[3] = test system: KB-3-1; experiment: as above; conditions: Five cell lines viability, CellTiter-Glo ATP luminescence, 48-72 h; max response: active compounds read low
Summary of the method: as §1

[4] = test system: NIH3T3; experiment: as above; conditions: Five cell lines viability, CellTiter-Glo ATP luminescence, 48-72 h; max response: active compounds read low
Summary of the method: as §1

[5] = test system: C33A; experiment: Primary qHTS to identify gynecologic anti-cancer compounds using libraries of approved drugs and bioactive compounds (AID 1345084); conditions: Gynecologic cancer cell panel viability, ATPlite luminescence, 48 h; series mostly up to 57.5 µM; note: nearly all actives have a fitted effect of over 55% in size
Summary of the method: (§2)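 48 h compound exposure at 37 C, 5% CO2; five-point qHTS. ATPlite luminescence readout of cell ATP.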

[6] = test system: CAOV3; experiment: as above; conditions: Gynecologic cancer cell panel viability, ATPlite luminescence, 48 h; series mostly up to 57.5 µM
Summary of the method: as §2

[7] = test system: CASKI; experiment: as above; conditions: Gynecologic cancer cell panel viability, ATPlite luminescence, 48 h; series mostly up to 57.5 µM
Summary of the method: as §2

[8] = test system: Es-2; experiment: as above; conditions: Gynecologic cancer cell panel viability, ATPlite luminescence, 48 h; series mostly up to 57.5 µM
Summary of the method: as §2

[9] = test system: HeLa; experiment: as above; conditions: Gynecologic cancer cell panel viability, ATPlite luminescence, 48 h; series mostly up to 57.5 µM
Summary of the method: as §2

[10] = test system: Hek293T; experiment: as above; conditions: Gynecologic cancer cell panel viability, ATPlite luminescence, 48 h, control line for the selectivity index; series mostly up to 57.5 µM
Summary of the method: as §2

[11] = test system: JEG-3; experiment: as above; conditions: Gynecologic cancer cell panel viability, ATPlite luminescence, 48 h; series mostly up to 57.5 µM
Summary of the method: as §2

[12] = test system: OV90; experiment: as above; conditions: Gynecologic cancer cell panel viability, ATPlite luminescence, 48 h; series mostly up to 57.5 µM
Summary of the method: as §2
% is set by controls: 0 for no effect and ±100 for the full control effect.

COC1CC(=O)C23C(=O)NC(CC(C)C)C2C(C)C(C)=CC3/C=C(\C)CCCC1O (stereo not given)
inactive: max response [1] -6.23% | max response [2] 3.61% | max response [3] 1.14% | max response [4] -14.9% | Potency [5] | Potency [6] | Potency [7] | Potency [8] | Potency [9] | Potency [10] | Potency [11] | Potency [12]

CC#C[C@@H](CC(=O)O)c1ccc(OCc2ccc(CN3CCC4(C=Cc5ccccc54)CC3)s2)cc1
inactive: outcome [1] | max response [2] 1.71% | max response [3] -9.33% | outcome [4] | Potency [5] | Potency [6] | Potency [7] | Potency [8] | Potency [9] | Potency [10] | Potency [11] | Potency [12]

CC(=O)O[C@@H]1[C@@H](O)[C@H](O[C@@H]2[C@@H](O)[C@@H](O)[C@H](O[C@H]3[C@H](O[C@H]4[C@H](O[C@H]5CC[C@@]6(C)C(CC[C@]7(C)C6CC=C6[C@@H]8CC(C)(C)CC[C@]8(C(=O)O)CC[C@]67C)[C@]5(C)CO)O[C@H](CO)[C@@H](O)[C@@H]4O)OC[C@@H](O)[C@@H]3O)O[C@H]2C)OC[C@H]1O (stereo not given in full)
inactive: max response [1] -25.8% | max response [2] 3.54% | max response [3] 9.51% | max response [4] 3.03% | activity change, negative = cytotoxicity [5] -4.66% [at 11.6 µM] | activity change, negative = cytotoxicity [6] 10.9% [at 11.6 µM] | activity change, negative = cytotoxicity [7] 17% [at 11.6 µM] | activity change, negative = cytotoxicity [8] -1.31% [at 11.6 µM] | activity change, negative = cytotoxicity [9] 2.05% [at 11.6 µM] | activity change, negative = cytotoxicity [10] 1.05% [at 11.6 µM] | activity change, negative = cytotoxicity [11] 13.7% [at 11.6 µM] | activity change, negative = cytotoxicity [12] 10.1% [at 11.6 µM]

COc1cc(NC(=O)c2cc(C3CC3)on2)c(OC)cc1Cl
inactive: max response [1] -0.243% | max response [2] -5.44% | max response [3] 7.13% | max response [4] -5.84% | Potency [5] | Potency [6] | Potency [7] | Potency [8] | Potency [9] | Potency [10] | Potency [11] | Potency [12]

O=C(N[C@H]1CCC[C@H](CO)C1)C1CCN(c2nc3cc(Cl)c(-c4ccc(Cl)cc4)cc3o2)CC1
inactive: max response [1] -0.419% | max response [2] -4.31% | max response [3] -14.3% | max response [4] 0.931% | Potency [5] | Potency [6] | Potency [7] | Potency [8] | Potency [9] | Potency [10] | Potency [11] | Potency [12]

C[C@@]12C(=O)N(c3ccc(C(=O)Nc4cccc5cccnc45)cc3)C(=O)[C@@H]1[C@@H]1C=C[C@H]2C1
inactive: max response [1] -9.69% | max response [2] -0.616% | max response [3] -11.1% | outcome [4] | Potency [5] | Potency [6] | Potency [7] | Potency [8] | Potency [9] | Potency [10] | Potency [11] | Potency [12]

COc1ccc(Sc2ccc(NC(=O)c3ccccc3Cl)cc2C#N)cc1
inactive: max response [1] -14.2% | max response [2] -11.3% | max response [3] -1.86% | max response [4] -6.24% | Potency [5] | Potency [6] | Potency [7] | Potency [8] | Potency [9] | Potency [10] | Potency [11] | Potency [12]

CC(C)=CCCC1(C)C2CCC1(C)C(O)C2 (stereo not given)
inactive: max response [1] -2.07% | max response [2] -23% | max response [3] -23.6% | max response [4] 0.907% | Potency [5] | Potency [6] | Potency [7] | Potency [8] | Potency [9] | Potency [10] | Potency [11] | Potency [12]

C=C1CCN([C@H](C)[C@](O)(Cn2cncn2)c2ccc(F)cc2F)CC1
inactive: max response [1] -7.35% | max response [2] -11.9% | max response [3] -0.073% | outcome [4] | Potency [5] | Potency [6] | Potency [7] | Potency [8] | Potency [9] | Potency [10] | Potency [11] | Potency [12]

Nc1nc2c(cnn2CCCc2ccc(O)cc2)c2nc(-c3ccco3)nn12
inactive: outcome [1] | max response [2] -2.77% | max response [3] 8.63% | max response [4] 3.84% | Potency [5] | Potency [6] | Potency [7] | Potency [8] | Potency [9] | Potency [10] | Potency [11] | Potency [12]

O=C(NCC(=O)N1CCCC1)Nc1ccc2cnccc2c1
inactive: max response [1] -0.26% | max response [2] -20.6% | max response [3] -4.72% | max response [4] -5.01% | Potency [5] | Potency [6] | Potency [7] | Potency [8] | Potency [9] | Potency [10] | Potency [11] | Potency [12]

COc1ccc(CN2CCN(CCCSc3cc(C(C)(C)C)c(O)c(C(C)(C)C)c3)CC2)c(OC)c1OC
inactive: outcome [1] | max response [2] -2% | outcome [3] | max response [4] 4.43% | activity change, negative = cytotoxicity [5] 1.62% [at 11.6 µM] | activity change, negative = cytotoxicity [6] 11% [at 11.6 µM] | activity change, negative = cytotoxicity [7] -0.531% [at 11.6 µM] | activity change, negative = cytotoxicity [8] 12.2% [at 11.6 µM] | activity change, negative = cytotoxicity [9] 8.85% [at 11.6 µM] | activity change, negative = cytotoxicity [10] -2.05% [at 11.6 µM] | activity change, negative = cytotoxicity [11] 1.83% [at 11.6 µM] | activity change, negative = cytotoxicity [12] 3.61% [at 11.6 µM]

COc1cc2c(cc1O)C1(Cc3ccc4c(c3C1O)OCO4)[N+](C)([O-])CC2 (stereo not given)
inactive: outcome [1] | max response [2] -20.1% | outcome [3] | max response [4] -2.31% | Potency [5] | Potency [6] | Potency [7] | Potency [8] | Potency [9] | Potency [10] | Potency [11] | Potency [12]

O=C(N[C@H](Cc1cscn1)C(=O)N[C@@H](CC1CCCCC1)[C@@H](O)[C@@H](O)C1CC1)c1nc2ccccc2[nH]1
inactive: max response [1] 0.844% | max response [2] -14.3% | max response [3] -12.2% | max response [4] -17.1% | Potency [5] | Potency [6] | Potency [7] | Potency [8] | Potency [9] | Potency [10] | Potency [11] | Potency [12]

C[C@H](Nc1cc2c(-c3ccc4c(c3)OCO4)noc2cn1)c1ccccc1
inactive: max response [1] 3% | max response [2] -9.56% | outcome [3] | max response [4] -4.93% | Potency [5] | Potency [6] | Potency [7] | Potency [8] | Potency [9] | Potency [10] | Potency [11] | Potency [12]

COc1cc(-c2nc(N[C@H](CO)Cc3ccccc3)ccc2C(=O)NCCOc2ccccc2)cc(OC)c1OC
inactive: max response [1] 4.02% | max response [2] -1.78% | max response [3] 7.13% | max response [4] -3.25% | Potency [5] | Potency [6] | Potency [7] | Potency [8] | Potency [9] | Potency [10] | Potency [11] | Potency [12]

CC1(CO)CC(O)[C@]2(C(=O)O)CCC34CC3(C=CC3[C@]5(C)C(CC[C@]34C)C(C)(CO)[C@@H](O)[C@H](O)[C@@H]5O)C2C1 (stereo not given in full)
inactive: max response [1] -11.7% | max response [2] -0.72% | outcome [3] | max response [4] -3.3% | Potency [5] | Potency [6] | Potency [7] | Potency [8] | Potency [9] | Potency [10] | Potency [11] | Potency [12]

CC(C)c1ccc(NC(=O)Cn2cnc3c2c(=O)n(C)c(=O)n3C)cc1
inactive: outcome [1] | max response [2] -14.6% | max response [3] 2.05% | max response [4] -6.55% | Potency [5] | Potency [6] | Potency [7] | Potency [8] | Potency [9] | Potency [10] | Potency [11] | Potency [12]

CC(=O)O[C@H]1C[C@@](O)(C(C)C)[C@@H]2[C@@H](OC(=O)c3ccc(O)cc3)CC(C)=CC[C@@]12C
inactive: max response [1] 3.65% | max response [2] -1.16% | max response [3] 6.43% | max response [4] -25.3% | Potency [5] | Potency [6] | Potency [7] | Potency [8] | Potency [9] | Potency [10] | Potency [11] | Potency [12]

O=C(O)CCc1nccc2c1[nH]c1ccccc12
inactive: max response [1] -19.9% | max response [2] 3.67% | outcome [3] | max response [4] -2.87% | Potency [5] | Potency [6] | Potency [7] | Potency [8] | Potency [9] | Potency [10] | Potency [11] | Potency [12]

O=C1Nc2ccccc2-c2nc3ccccc3c(=O)n2-c2c(O)cccc21
inactive: max response [1] 3.48% | max response [2] -26.5% | max response [3] 0.451% | max response [4] 1.73% | Potency [5] | Potency [6] | Potency [7] | Potency [8] | Potency [9] | Potency [10] | Potency [11] | Potency [12]

CO[C@@H]1[C@H](O)CCC2(CO2)[C@H]1[C@@]1(C)O[C@@H]1CC=C(C)C (stereo not given in full)
inactive: max response [1] -6.79% | max response [2] -1.46% | outcome [3] | max response [4] -13.7% | Potency [5] | Potency [6] | Potency [7] | Potency [8] | Potency [9] | Potency [10] | Potency [11] | Potency [12]

Cc1ccc(C)c(NC(=O)[C@@H]2CCCN2S(=O)(=O)c2cccc3cccnc23)c1
inactive: max response [1] -9.22% | max response [2] -26.4% | max response [3] 9.71% | max response [4] -29.5% | Potency [5] | Potency [6] | Potency [7] | Potency [8] | Potency [9] | Potency [10] | Potency [11] | Potency [12]

CCOc1ccc(-n2c([C@@H](C)N(Cc3cccnc3)C(=O)Cc3ccc(OC(F)(F)F)cc3)nc3ncccc3c2=O)cc1
inactive: max response [1] 0.299% | max response [2] -4.53% | max response [3] 4.98% | max response [4] -0.198% | Potency [5] | Potency [6] | Potency [7] | Potency [8] | Potency [9] | Potency [10] | Potency [11] | Potency [12]

O=C(c1ccc(F)cc1)N1CCCC(c2nc(-c3ccc(F)cc3)no2)C1 (stereo not given)
inactive: max response [1] -19.5% | max response [2] -5.25% | max response [3] -21.6% | max response [4] -12.8% | Potency [5] | Potency [6] | Potency [7] | Potency [8] | Potency [9] | Potency [10] | Potency [11] | Potency [12]
